Compound activity from PubChem BioAssay.
HT1080NT lethal – kills 2HG-producing HT-1080-NT fibrosarcoma cells; AID 686970; HT-1080-NT fibrosarcoma viability, CellTiter-Glo ATP luminescence, 48 h; Potency, µM (series often up to 46.1 µM), inactives show at the highest dose activity, negative = less viability, hits mostly cytotoxic; 360,000 tested, 1.6% active;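 note: NT is the 2HG producing partner of a matched IDH1 knockdown line; potency is the fitted concentration of half-maximal effect; 0% = DMSO-treated cells and -100% = media-only wells without cells; nearly all actives have a fitted effect of over 55% in size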
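Read-out is CellTiter-Glo luminescence after 10 minutes at room temperature, following 48 hours' compound treatment of HT-1080-NT cells (750 cells/well, RPMI, 5% FBS, 37 degrees C).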
TDP1 cell noCPT – qHTS for Inhibitors of human tyrosyl-DNA phosphodiesterase 1 (TDP1): qHTS in cells in absence of CPT | DT40 Tdp1-/- hTDP1 cells, no CPT, ATP luminescence, 48 h | Potency, µM (titrated, usually from 46.2 µM), without a hit: at the top dose activity change, negative = growth inhibition, actives largely listed as inhibitors | 420,000 tested, 15% active; note: potency is the fitted concentration of half-maximal effect; nearly all actives have a fitted effect of over 55% in size
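DT40 Tdp1-/-;hTDP1 cells, no CPT (DMSO vehicle only), 400 cells/well; compounds pin-transferred; ≥48 hr, 37 °C; CellTiter-Glo 30 min RT dark, luminescence read.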
IL1B secr inh – inhibitors of inflammasome signaling (IL-1 beta secretion). AID 743279. 360,000 tested, 4.7% active. activity change, % at 57.5 µM. THP-1 LPS/ATP IL-1B secretion, AlphaLISA, 16 h; stronger effect = lower value; in the data active = activity change below about -50%; inconclusive = mostly about -30% to -49%
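Secreted IL-1B measured by AlphaLISA bead assay after 16 h compound exposure of THP-1 cells; compounds (final up to 57.5 uM) added 1 h before LPS (250 ng/mL) and ATP (1.25 mM) stimulation; lower signal means less secretion.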
ELG1 DNA repair – inhibitors of ELG1-dependent DNA repair in HEK293T cells; HEK293T ELG1-luciferase reporter, luminescence, 16 h; DNA damage induced by 5-fluorouridine; Potency, µM (doses to about 46.1 µM), without a hit: top-dose activity change, negative = inhibition, most hits filed as inhibitors; 330,000 tested, 2.3% active; note: potency is the fitted concentration of half-maximal effect; nearly all actives have a fitted effect of over 55% in size
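5-Fluorouridine DNA damage + compound/DMSO, 2,000 cells/well, 16 h, 37 °C/5% CO2. ONE-Glo, 30 min RT, luminescence. Readout = decrease in reporter signal.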
TDP1 cell CPT – growth inhibition of DT40 Tdp1-/-;hTDP1 cells with camptothecin (screen for TDP1 inhibitors); chicken DT40 Tdp1-/-;hTDP1 cells + 20 nM CPT, ATP luminescence, 48 h; Potency, µM (top dose mostly 46.2 µM), inactives show top-dose activity change, negative = growth inhibition, hits mostly inhibitors; 420,000 tested, 12% active; AID 686979; note: potency is the fitted concentration of half-maximal effect; nearly all actives have a fitted effect of over 55% in size
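Chicken DT40 Tdp1-/- cells complemented with human TDP1, 400 cells/well, exposed to compounds plus 20 nM camptothecin for at least 48 h at 37 C; viability read as ATP content by CellTiter-Glo luminescence.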
HT1080 IDH1KD tx – kills HT-1080 cells with IDH1 knockdown | HT-1080 IDH1 knockdown viability, ATP luminescence, 48 h | Potency, µM (series often up to 46.1 µM), inactives show at the highest dose activity, negative = toxicity, hits mostly cytotoxic | 360,000 tested, 2% active;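 note: potency is the fitted concentration of half-maximal effect; 0% = DMSO wells and -100% = cell-free medium wells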
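After a 2 h attachment period, IDH1KD HT-1080 cells took pin-transferred compound for 48 h at 37 °C; ATP-based luminescence after 10 min room-temperature reagent incubation reported viability.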
* marks the source's active call; other numbers are inactive results; ? = inconclusive; · = not tested or not shown; ! = a repeat was not active. This is a sample that favours compounds with a hit; in the whole collection about 19% have one here. Unless noted, calls come from the whole dose curve; as a rule, active = well fitted curve in the direction sought with a large enough effect; inconclusive = small, poorly fitted or top-dose-only effect, or another doubt; inactive = no such curve, though single readings can be large; an effect the other way counts as inactive or inconclusive. Unless noted, % is set by controls: 0 for no effect and ±100 for the full control effect.

SMILES	HT1080NT lethal	TDP1 cell noCPT	IL1B secr inh	ELG1 DNA repair	TDP1 cell CPT	HT1080 IDH1KD tx
O=C(CCN=C1NS(=O)(=O)c2ccccc21)Nc1ccc(Cl)cc1F	-2%	15%	34	11%	-17%	-1%
COc1ccc(NC(=O)CS(=O)(=O)c2cccc(Cl)c2)cc1	10%	23µM*	-25	4%	?	10%
COc1cc(C(=O)NCC(=O)N/N=C/c2ccc(OC(=O)c3ccco3)cc2)cc(OC)c1OC	0%	-21%	21	-5%	1%	0%
Nc1c(CC(=O)O)cccc1C(=O)c1ccccc1	·	1%	·	·	11%	·
CCCN1CCN(c2ncnc3sc(C(=O)Nc4ccc(OC(F)(F)F)cc4)c(C)c23)CC1	·	21µM*	·	·	?	·
CCn1c(CC(=O)Nc2ccccc2F)nnc1SCC(=O)NC1CCCC1	12%	-8%	4	0%	-14%	7%
N#CCSc1ccc(-c2nc3ccccc3[nH]2)cn1	-27%	23µM*	?	?	?	?
O=C(N[C@@H](Cc1ccccc1)C(=O)N1CCC2(CC1)NCCc1[nH]cnc12)c1cccc(F)c1	?	?	-13	22%	?	-18%
COc1ccc(OCc2nn3c(Cn4cnc5ccccc54)nnc3s2)cc1	?	?	2	23µM*	21µM*	-22%
CCOCC(=O)Nc1ccc([N+](=O)[O-])cc1C	-4%	0%	-1	?	0%	-4%
NC(=S)NN=C(c1ccc(Br)cc1)C1CC1	19%	?	-76*	·	?	25%
O=c1[nH]c2ccccc2n1C1=CCCC1	2%	?	-18	-2%	-12%	1%
CC1CCN(S(=O)(=O)c2ccc3c(c2)oc(=O)n3CC(=O)N2CCCCC2)CC1	·	0%	·	·	9%	·
O=S(=O)(c1cnc(Cl)c(Br)c1)N1CCc2ccccc21	21µM*	?	-103*	9%	16µM*	?
O=C(c1ccc2oc(CCCc3ccccc3)nc2c1)N1CCCC1	8%	?	-4	?	16µM*	9%
COc1ccc(-n2nnnc2-c2ccccc2)cc1	5.6µM*	2.9µM*	39	?	3.7µM*	?
NC(=O)C1CCN(C2=C(NS(=O)(=O)c3ccccc3)C(=O)c3ccccc3C2=O)CC1	-2%	?	36	?	-24%	-21%
CCOc1ccc(-n2cc(-c3ccccc3)c3c(=S)nc[nH]c32)cc1	?	?	9	17%	15µM*	0%
O=C(COc1ccc(Cl)cc1)N1CCN(Cc2ccc3c(c2)OCO3)CC1	28%	?	-51*!	?	?	11%
CCCCC(=O)N1CCN(c2nc3ccc(Br)cc3s2)CC1	?	15µM*	-88*	?	16µM*	?
CCCCNc1c2c(nc3c(-c4ccccc4)c(C)nn13)CCC2	7%	29µM*	-26	?	21µM*	-5%
COc1ccccc1CCC(=O)Nc1ccc(OC)c(S(=O)(=O)N2CCCCC2)c1	-1%	-27%	6	?	?	-4%
